Compounds with a hit are over-represented: about 7.9% of the library has one in this group of screens.
SW480 rerep = DNA re-replication induction in SW480 cells. Potency, µM (doses to about 46.1 µM), actives largely listed as activators. SW480 DNA re-replication, Hoechst DNA content imaging, 48 h. hit rate 1.8% among 340,000; further: nearly all actives have a fitted effect of over 55% in size
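SW480 cells exposed to compounds for 48 hr at 37 C, 5% CO2, then Hoechst-stained 40 min. Nuclear DNA content imaged by fluorescence scanning (405 nm excitation, 500-530 nm emission); re-replication scored as increased high-intensity nuclei.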
HT1080 IDH1KD tx = kills HT-1080 cells with IDH1 knockdown; HT-1080 IDH1 knockdown viability, ATP luminescence, 48 h; Potency, µM (series often up to 46.1 µM), hits mostly cytotoxic; hit rate 2% among 360,000; AID 686971
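Viability of IDH1-knockdown HT-1080 fibrosarcoma cells was assessed by CellTiter-Glo after 48 h at 37 °C with titrated compound; concentration-effect curves were classified by fit quality and response size.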
MCF10A rerep = induces DNA re-replication in MCF 10a normal breast cells | Potency, µM (series often up to 46.1 µM), most hits filed as activators | hit rate 2.9% among 350,000 | MCF 10A DNA re-replication, Hoechst nuclear intensity, 48 h; further: nearly all actives have a fitted effect of over 50% in size
HT1080-NT tox = kills 2HG-producing HT-1080-NT fibrosarcoma cells. HT-1080-NT fibrosarcoma viability, CellTiter-Glo ATP luminescence, 48 h. Potency, µM (top dose mostly 46.1 µM), hits mostly cytotoxic. hit rate 1.6% among 360,000. AID 686970;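 further: NT is the 2HG producing partner of a matched IDH1 knockdown line; nearly all actives have a fitted effect of over 55% in size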
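Luminescent CellTiter-Glo readout after 48 hours of compound exposure at 37 degrees C defined viability of HT-1080-NT cells. Activity was normalized to DMSO wells and cell-free media wells; concentration-response curves were fitted and assigned curve classes.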
KB-3-1 tox = KB-3-1 parental cell cytotoxicity; KB-3-1 viability, CellTiter-Glo ATP luminescence, 72 h; hit rate 1.4% among 400,000; Potency, µM (series often up to 46.1 µM), most hits filed as cytotoxic; further: nearly all actives have a fitted effect of over 60% in size
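Parental KB-3-1 viability, qHTS format: 72 h compound exposure, 37 °C; CellTiter-Glo; media-only wells and DMSO plates as controls; concentration-effect fits on corrected data.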
KB-V1 MDR tox = KB-V1 MDR subline cytotoxicity | Potency, µM (doses to about 46.1 µM), most hits filed as cytotoxic | hit rate 3.4% among 400,000 | AID 1347076 | KB-V1 MDR cells viability, CellTiter-Glo, 72 h; further: nearly all actives have a fitted effect of over 60% in size
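qHTS viability screen in drug-selected KB-V1 MDR cells: 72 h compound treatment at 37 degrees C, ATP luminescence end point.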
Each line names hits and unclear results; the compound was inactive in the other large screens. The call rests on the fitted dose curve; in most records, active means well fitted curve in the direction sought with a large enough effect; inconclusive means small, poorly fitted or top-dose-only effect, or another doubt; inactive means no such curve, though single readings can be large; an effect the other way counts as inactive or inconclusive.

O=C1CC(N2CCN(C3CC(=O)N(CCc4ccccc4)C3=O)CC2)C(=O)N1CCc1ccccc1 (configuration not stated)	KB-V1 MDR tox inconclusive
CCn1c(N)cc(=O)[nH]c1=S	KB-V1 MDR tox inconclusive
O=C(c1ccc([N+](=O)[O-])cc1[N+](=O)[O-])N1CCc2ccccc21	none
COc1cccc(OC)c1C(=O)Oc1ccc2c(c1)O/C(=C\c1ccncc1)C2=O	SW480 rerep inconclusive, HT1080 IDH1KD tx inconclusive, MCF10A rerep inconclusive, HT1080-NT tox 18.4µM, KB-3-1 tox inconclusive, KB-V1 MDR tox inconclusive
C#CCOCCOCCOCCNc1nc(N2CCN(C(=O)CCCCCCCCCCNC(=O)[C@H](CCCCN)n3cc(CCO)nn3)CC2)nc(N2CCN(C(=O)CCCCCCCCCCNC(=O)[C@H](CCCCN)n3cc(C[C@@H](C)CC)nn3)CC2)n1	HT1080 IDH1KD tx inconclusive, MCF10A rerep inconclusive, HT1080-NT tox inconclusive
O=C(Nc1cc(-c2ccccc2)nn1-c1c(Cl)cccc1Cl)c1ccc(F)cc1	MCF10A rerep 15µM
CCN(CC)C(=O)CSC1=Nc2ccccc2C2=NC(c3ccccc3)C(=O)N12 (configuration not stated)	none
CC(NCc1ccc(S(N)(=O)=O)cc1)C(=O)N1CCc2ccccc21 (configuration not stated)	none
CO[C@@H]1[C@@H](OC2OC(C)C(OC3CC(C)(O)C(OC(=O)CC(C)C)C(C)O3)C(N(C)C)C2O)[C@@H](CC=O)C[C@@H](C)C(=O)/C=C\C2O[C@H]2C[C@@H](C)OC(=O)C[C@H]1OC(C)=O (some centres not stated)	SW480 rerep 19µM, MCF10A rerep 30µM (no result: HT1080 IDH1KD tx, HT1080-NT tox)
O=C(N/N=C/c1ccc(Cl)cc1)C1CC12CCC2 (configuration not stated)	MCF10A rerep inconclusive
CCn1c(SCC(=O)Nc2ccc3c(c2)oc2ccccc23)nnc1-c1ccc(N)cc1	SW480 rerep inconclusive, HT1080 IDH1KD tx inconclusive, MCF10A rerep inconclusive, HT1080-NT tox inconclusive, KB-3-1 tox inconclusive, KB-V1 MDR tox 18µM
O=C(NNS(=O)(=O)c1ccccc1[N+](=O)[O-])c1cccc(Cl)c1	SW480 rerep 0.52µM
COc1ccccc1NC(=O)COc1ccc(/C=N/NC(=O)CSCc2ccc(Cl)cc2)cc1	KB-V1 MDR tox 5.2µM
COc1ccc(C(C)(O)c2nc(-c3csc4ccccc34)cs2)cc1 (configuration not stated)	HT1080 IDH1KD tx 16µM, HT1080-NT tox inconclusive, KB-3-1 tox inconclusive (no result: SW480 rerep, MCF10A rerep)
CC(C)(C)c1ccc(C(=O)C2CCCN(C(=O)CN3CCCC3=O)C2)cc1 (configuration not stated)	KB-V1 MDR tox inconclusive
Cc1cnc(C(=O)N2CCc3c([nH]c4ccccc34)C2c2ccc(F)cc2)cn1 (configuration not stated)	KB-3-1 tox inconclusive
O=C(N/N=C/c1ccco1)c1ccncc1	none
O=C(OCCN1C(=O)c2ccccc2C1=O)c1cc2ccccc2o1	none
Cc1cc(=O)oc2cc(OC(C(=O)O)c3ccccc3)ccc12 (configuration not stated)	KB-3-1 tox inconclusive
O=C(CCNS(=O)(=O)c1cccc2nonc12)NCCc1ccc(Cl)cc1	none
Cc1csc(NC(=O)CSc2nnc3c4ccccc4nc(C(C)(C)C)n23)n1	HT1080 IDH1KD tx 6.3µM, HT1080-NT tox 5µM, KB-3-1 tox inconclusive, KB-V1 MDR tox inconclusive
COCC(=O)N1CCC(Oc2ccc(C(=O)N3C[C@H]4CC[C@H]3C4)cc2)CC1	none (no result: KB-3-1 tox, KB-V1 MDR tox)
COc1ccc(NC(=O)CSc2nc3ccccc3n2CC(=O)N(C)c2ccc(F)cc2)cc1	none (no result: SW480 rerep, HT1080 IDH1KD tx, MCF10A rerep, HT1080-NT tox)
O=C(c1ccc(Cn2cc(Br)cn2)cc1)N1CCN(c2ccccc2)CC1	SW480 rerep 15µM, HT1080 IDH1KD tx inconclusive, MCF10A rerep 21µM, HT1080-NT tox inconclusive
O=S(=O)(NCC(c1ccco1)N1CCN(c2ccccc2)CC1)c1ccc(F)cc1 (configuration not stated)	MCF10A rerep inconclusive, KB-V1 MDR tox 23µM
O=C(N/N=C/c1ccc(F)cc1)c1cc(-c2ccccn2)nc2ccccc12	MCF10A rerep inconclusive
